Results filed as inconclusive are left out. Calls of active or inactive are those of the source. Rule for the calls, unless noted: active = hit-call score of the fitted dose curve at least 0.9, where 1 is the maximum; inactive = score below 0.9.
What was measured:
[1] = read-out: E-selectin (Homo sapiens) (UniProt P16581); assay: BSK_3C_Eselectin: BioMAP Diversity Plus: 3C Assay for Eselectin Biomarker Activity (AID 2283015); conditions: primary human endothelial cells (HUVEC); actives raise or lower the signal;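 for outcome: cell surface E-selectin protein quantified by ELISA 24 h after dosing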
Summary of the method: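 Primary human umbilical vein endothelial cells (3C system) were dosed with chemical and cell-surface E-selectin measured by ELISA 24 h later. Bidirectional curve fitting used DMSO as negative control and baseline.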

[2] = read-out: Interleukin-1 alpha (IL1a), IL1A (gene 3552); assay: BSK_BE3C_IL1a: BioMAP Diversity Plus: BE3C Assay for Interleukin-1 alpha (IL1a) Biomarker Activity (AID 2283016); conditions: primary human bronchial epithelial cells; actives raise or lower the signal
Summary of the method: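 ELISA read-out of IL-1a from human lung bronchial epithelial primary cells, 24 h post-dose. Gain or loss of signal fitted relative to DMSO negative control.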

[3] = read-out: Monocyte Chemoattractant Protein-1 (MCP1), CCL2 (gene 6347); assay: BSK_3C_MCP1: BioMAP Diversity Plus: 3C Assay for Monocyte Chemoattractant Protein-1 (MCP1) Biomarker Activity (AID 2283017); conditions: primary human endothelial cells (HUVEC); actives raise or lower the signal
Summary of the method: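 Primary human umbilical vein endothelial cells (3C system) were exposed to test chemical for 24 h, after which MCP-1 was quantified by ELISA. Activity was fitted bidirectionally against DMSO as negative control and baseline.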

[4] = read-out: Monocyte Chemoattractant Protein-1 (MCP1), CCL2 (gene 6347); assay: BSK_4H_MCP1: BioMAP Diversity Plus: 4H Assay for Monocyte Chemoattractant Protein-1 (MCP1) Biomarker Activity (AID 2283018); conditions: primary human endothelial cells (HUVEC); actives raise or lower the signal
Summary of the method: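 HUVEC primary cells, 24 h post-dose, MCP-1 by ELISA. Gain or loss of signal fitted bidirectionally vs DMSO baseline. Cytotoxicity: SRB stain (0.1% after 10% TCA fixation), read 560 nm, parallel cultures.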

[5] = read-out: Human Leukocyte Antigen - DR isotype (HLADR), HLA-DRA (gene 3122); assay: BSK_3C_HLADR: BioMAP Diversity Plus: 3C Assay for Human Leukocyte Antigen - DR isotype (HLADR) Biomarker Activity (AID 2283019); conditions: primary human endothelial cells (HUVEC); actives raise or lower the signal;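 for outcome: ELISA of cell-surface HLA-DR on HUVEC 24 h after dosing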
Summary of the method: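 Primary human umbilical vein endothelial cells (3C system) were dosed with compound and cell-surface HLA-DR was quantified by ELISA at 24 h. Activity was fitted bidirectionally against DMSO as negative control and baseline.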

[6] = read-out: Interleukin-8 (IL8), CXCL8 (gene 3576); assay: BSK_3C_IL8: BioMAP Diversity Plus: 3C Assay for Interleukin-8 (IL8) Biomarker Activity (AID 2283020); conditions: primary human endothelial cells (HUVEC); actives raise or lower the signal
Summary of the method: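 HUVEC, 3C stimulation; 24 h compound exposure; IL-8 read by ELISA; gain or loss of signal fitted relative to DMSO control.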

[7] = read-out: Monokine induced gamma interferon (MIG), CXCL9 (gene 4283); assay: BSK_3C_MIG: BioMAP Diversity Plus: 3C Assay for Monokine induced gamma interferon (MIG) Biomarker Activity (AID 2283021); conditions: primary human endothelial cells (HUVEC); actives raise or lower the signal
Summary of the method: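 HUVEC, 3C system; 24 h chemical exposure; MIG by ELISA; bidirectional fit vs DMSO baseline.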

[8] = target: human Vitamin D Receptor (VDR), VDR (gene 7421) (UniProt P11473); assay: ATG_VDR_TRANS: Attagene TRANS-FACTORIAL HepG2 Assay for human Vitamin D Receptor (VDR) (AID 2283022; active = hit-call score of the fitted dose curve at least 0.9, where 1 is the maximum)
Sequence of human Vitamin D Receptor (VDR), VDR (gene 7421) (P11473 whole entry, looked up, the tested form may be a part): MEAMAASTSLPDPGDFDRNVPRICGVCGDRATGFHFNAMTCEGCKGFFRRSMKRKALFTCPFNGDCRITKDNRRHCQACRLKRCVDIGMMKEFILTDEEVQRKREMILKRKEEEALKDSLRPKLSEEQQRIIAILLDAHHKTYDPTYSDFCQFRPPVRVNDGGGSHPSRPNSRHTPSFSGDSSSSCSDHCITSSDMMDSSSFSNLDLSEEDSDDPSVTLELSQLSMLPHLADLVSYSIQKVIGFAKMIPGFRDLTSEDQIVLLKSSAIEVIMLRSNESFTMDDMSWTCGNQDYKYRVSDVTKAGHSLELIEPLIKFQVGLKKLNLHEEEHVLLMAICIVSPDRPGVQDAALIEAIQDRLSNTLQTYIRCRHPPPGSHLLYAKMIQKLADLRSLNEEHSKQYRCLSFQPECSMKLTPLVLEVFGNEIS
Summary of the method: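 HepG2 cells were transiently transfected with multiple GAL4-UAS reporter units, so signal reflects exogenous chimeric receptor-Gal4 activity. After 24 h compound exposure, reporter mRNA was measured by RT-PCR, fluorescent labelling and capillary electrophoresis, fitted for gain of signal versus DMSO.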

[9] = BSK_3C_SRB: Viability Assessment in the BioMAP Diversity Plus: 3C Assay (AID 2283023); conditions: primary human endothelial cells (HUVEC);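 note: fitted both ways against DMSO so a hit may be signal rise or drop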
Summary of the method: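 Primary human umbilical vein endothelial cells in the 3C system were read 24 h after compound dosing. Total protein was stained with 0.1% sulforhodamine B after 10% TCA fixation and read at 560 nm, with bidirectional fitting against DMSO as baseline.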

[10] = read-out: Matrix Metallopeptidase 1 (MMP1), MMP1 (gene 4312); assay: BSK_BE3C_MMP1: BioMAP Diversity Plus: BE3C Assay for Matrix Metallopeptidase 1 (MMP1) Biomarker Activity (AID 2283024); conditions: primary human bronchial epithelial cells; actives raise or lower the signal
Summary of the method: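 ELISA read-out of MMP1 in human lung bronchial epithelial primary cultures, 24 h post-dose; bidirectional curve fit vs DMSO baseline, gain or loss of signal scored.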

[11] = BSK_3C_Vis: BioMAP Diversity Plus: 3C Assay for Morphology Visualization (AID 2283025); conditions: primary human endothelial cells (HUVEC);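 note: fitted both ways so gain or loss versus DMSO counts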;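 for AC50: light microscopy image of cell morphology used as background control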
Summary of the method: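 HUVEC, 3C system; light microscopy of morphology at 24 h post-dose. Bidirectional fit vs DMSO baseline. Secondary readout, background-control function.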

[12] = read-out: Pselectin, SELP (gene 6403); assay: BSK_4H_Pselectin: BioMAP Diversity Plus: 4H Assay for Pselectin Biomarker Activity (AID 2283026); conditions: primary human endothelial cells (HUVEC); actives raise or lower the signal
Summary of the method: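 HUVEC, 24 h chemical exposure; P-selectin read by ELISA. Bidirectional curve fit vs DMSO baseline; gain or loss of signal scored.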

[13] = BSK_BE3C_SRB: Viability Assessment in the BioMAP Diversity Plus: BE3C Assay (AID 2283028); conditions: primary human bronchial epithelial cells;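 for AC50: fitted both ways so AC50 may mark signal gain or loss versus DMSO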
Summary of the method: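 Human primary bronchial epithelial cells were exposed to test chemicals for 24 h. Total protein in parallel cultures was then measured by staining with 0.1% sulforhodamine B after 10% TCA fixation, with absorbance read at 560 nm. Activity was fitted bidirectionally against DMSO.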

[14] = read-out: Thrombomodulin, THBD (gene 7056); assay: BSK_3C_Thrombomodulin: BioMAP Diversity Plus: 3C Assay for Thrombomodulin Biomarker Activity (AID 2283029); conditions: primary human endothelial cells (HUVEC); actives raise or lower the signal
Summary of the method: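 HUVEC, 3C conditions; compound 24 h; thrombomodulin by ELISA; bidirectional curve fit vs DMSO baseline; parallel SRB total-protein staining for cytotoxicity.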

[15] = read-out: Urokinase-type plasminogen activator receptor (uPAR), PLAUR (gene 5329); assay: BSK_4H_uPAR: BioMAP Diversity Plus: 4H Assay for Urokinase-type plasminogen activator receptor (uPAR) Biomarker Activity (AID 2283030); conditions: primary human endothelial cells (HUVEC); actives raise or lower the signal
Summary of the method: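 Primary human umbilical vein endothelial cells were exposed to chemical for 24 h before cell-surface uPAR was quantified by ELISA. Activity was fitted bidirectionally against the DMSO negative control baseline.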

[16] = read-out: Vascular endothelial growth factor receptor 2 (Homo sapiens) (UniProt P35968); assay: BSK_4H_VEGFRII: BioMAP Diversity Plus: 4H Assay for Vascular endothelial growth factor receptor 2 (VEGFR2) Biomarker Activity (AID 2283031); conditions: primary human endothelial cells (HUVEC); actives raise or lower the signal
Summary of the method: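 Primary human umbilical vein endothelial cells in the BioMAP 4H system were dosed with test chemical, and 24 h later VEGFRII was measured by ELISA. Activity was fitted bidirectionally against DMSO as negative control and baseline.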

[17] = target: human Thyroid Receptor alpha (THRa1), THRA (gene 7067) (UniProt P10827); assay: ATG_THRa1_TRANS: Attagene TRANS-FACTORIAL HepG2 Assay for human Thyroid Receptor alpha (THRa1) (AID 2283014; active = hit-call score of the fitted dose curve at least 0.9, where 1 is the maximum)
Sequence of human Thyroid Receptor alpha (THRa1), THRA (gene 7067) (P10827 whole entry, looked up, the tested form may be a part): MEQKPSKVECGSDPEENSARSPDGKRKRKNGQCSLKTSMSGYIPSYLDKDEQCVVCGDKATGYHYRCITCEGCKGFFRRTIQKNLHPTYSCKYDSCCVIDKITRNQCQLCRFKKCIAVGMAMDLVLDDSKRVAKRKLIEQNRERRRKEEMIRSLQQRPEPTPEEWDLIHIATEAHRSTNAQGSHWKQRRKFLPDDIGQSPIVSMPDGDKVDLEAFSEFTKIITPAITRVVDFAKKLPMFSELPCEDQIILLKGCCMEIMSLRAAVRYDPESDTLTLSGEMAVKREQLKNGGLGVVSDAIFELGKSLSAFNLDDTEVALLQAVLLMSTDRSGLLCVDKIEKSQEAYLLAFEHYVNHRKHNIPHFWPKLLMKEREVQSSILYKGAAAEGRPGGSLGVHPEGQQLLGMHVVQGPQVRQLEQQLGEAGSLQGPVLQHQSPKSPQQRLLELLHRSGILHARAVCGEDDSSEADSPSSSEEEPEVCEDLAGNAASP
Summary of the method: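 HepG2 cells transiently transfected with multiplexed GAL4-UAS reporter units for exogenous chimeric THRa1-Gal4; reporter mRNA measured 24 h after dosing by RT-PCR, 6-FAM labelling, HpaI digestion and capillary electrophoresis. Gain-of-signal fitted versus DMSO baseline.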

[18] = BSK_4H_SRB: Viability Assessment in the BioMAP Diversity Plus: 4H Assay (AID 2283027); conditions: primary human endothelial cells (HUVEC);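 note: cells exposed to compound for 24 h before staining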
Summary of the method: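 Cytotoxicity readout: sulforhodamine B (0.1%) staining of total protein after 10% TCA fixation, measured at 560 nm in human umbilical vein endothelium at 24 h. DMSO set the baseline; fitting was bidirectional.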

Sequence of E-selectin (Homo sapiens) (P16581 whole entry, looked up): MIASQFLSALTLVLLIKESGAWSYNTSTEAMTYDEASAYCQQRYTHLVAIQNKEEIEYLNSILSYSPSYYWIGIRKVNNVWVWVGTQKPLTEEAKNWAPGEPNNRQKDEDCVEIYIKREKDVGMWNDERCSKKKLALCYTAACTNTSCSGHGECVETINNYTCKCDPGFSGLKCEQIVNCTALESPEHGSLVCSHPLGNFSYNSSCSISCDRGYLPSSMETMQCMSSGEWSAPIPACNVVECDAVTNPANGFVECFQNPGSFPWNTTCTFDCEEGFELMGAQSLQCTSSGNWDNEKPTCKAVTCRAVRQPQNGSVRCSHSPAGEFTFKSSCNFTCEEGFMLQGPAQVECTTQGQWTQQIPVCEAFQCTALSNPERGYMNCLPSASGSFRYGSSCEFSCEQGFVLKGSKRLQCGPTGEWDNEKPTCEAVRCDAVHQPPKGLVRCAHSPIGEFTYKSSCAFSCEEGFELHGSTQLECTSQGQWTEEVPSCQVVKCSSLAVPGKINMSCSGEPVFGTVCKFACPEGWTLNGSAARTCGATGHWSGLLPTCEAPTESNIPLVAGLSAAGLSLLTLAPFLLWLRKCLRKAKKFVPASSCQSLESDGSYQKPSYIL

Oc1ccc(O)cc1
AC50 [1]: 13.8 µM (active) | outcome [2]: inactive | outcome [3]: inactive | outcome [4]: inactive | AC50 [5]: 23.5 µM (active) | outcome [6]: inactive | outcome [7]: inactive | outcome [8]: inactive | outcome [9]: inactive | AC50 [10]: 2.96 µM (active) | outcome [11]: inactive | AC50 [12]: 20 µM (active) | outcome [13]: inactive | outcome [14]: inactive | outcome [15]: inactive | outcome [16]: inactive

Cc1occc(=O)c1O
outcome [1]: inactive | outcome [2]: inactive | outcome [3]: inactive | outcome [4]: inactive | outcome [5]: inactive | outcome [6]: inactive | outcome [7]: inactive | outcome [8]: inactive | outcome [9]: inactive | outcome [10]: inactive | outcome [11]: inactive | outcome [12]: inactive | outcome [13]: inactive | outcome [14]: inactive | outcome [15]: inactive | outcome [16]: inactive

CC(COCC(C)OC(=O)c1ccccc1)OC(=O)c1ccccc1 (centres undefined)
outcome [17]: inactive | outcome [1]: inactive | outcome [2]: inactive | outcome [3]: inactive | outcome [4]: inactive | outcome [5]: inactive | outcome [6]: inactive | outcome [7]: inactive | outcome [8]: inactive | outcome [9]: inactive | outcome [10]: inactive | outcome [11]: inactive | outcome [12]: inactive | outcome [18]: inactive | outcome [13]: inactive | outcome [14]: inactive | outcome [15]: inactive | outcome [16]: inactive

CO[C@@H]1COCC[C@@H]1N[C@@H]1CC[C@@](C(=O)N2CCc3ncc(C(F)(F)F)cc3C2)(C(C)C)C1
outcome [1]: inactive | outcome [2]: inactive | outcome [3]: inactive | outcome [4]: inactive | outcome [5]: inactive | outcome [6]: inactive | outcome [7]: inactive | outcome [9]: inactive | outcome [10]: inactive | outcome [11]: inactive | outcome [12]: inactive | outcome [18]: inactive | outcome [13]: inactive | outcome [14]: inactive | outcome [15]: inactive | outcome [16]: inactive

O=C(N[C@@H](c1ccccc1)[C@@H]1CCCCN1)c1cccc(C(F)(F)F)c1Cl
outcome [1]: inactive | AC50 [2]: 36 µM (active) | AC50 [3]: 20 µM (active) | outcome [4]: inactive | AC50 [5]: 29.2 µM (active) | AC50 [6]: 12.7 µM (active) | outcome [7]: inactive | outcome [8]: inactive | AC50 [9]: 20 µM (active) | AC50 [10]: 31.8 µM (active) | AC50 [11]: 13.7 µM (active) | AC50 [12]: 20 µM (active) | AC50 [13]: 34.3 µM (active) | outcome [14]: inactive | outcome [15]: inactive | outcome [16]: inactive

CC(C)(C)c1ccccc1
outcome [1]: inactive | outcome [2]: inactive | outcome [3]: inactive | outcome [4]: inactive | outcome [5]: inactive | outcome [6]: inactive | outcome [7]: inactive | outcome [8]: inactive | outcome [9]: inactive | outcome [10]: inactive | outcome [11]: inactive | outcome [12]: inactive | outcome [18]: inactive | outcome [13]: inactive | outcome [14]: inactive | outcome [15]: inactive | outcome [16]: inactive

Cc1ccc(-c2cc(C(F)(F)F)nn2-c2ccc(S(N)(=O)=O)cc2)cc1
AC50 [1]: 30 µM (active) | AC50 [2]: 33.3 µM (active) | AC50 [3]: 37.8 µM (active) | AC50 [4]: 27.8 µM (active) | AC50 [5]: 31 µM (active) | AC50 [6]: 32.7 µM (active) | AC50 [9]: 23.1 µM (active) | AC50 [10]: 31.7 µM (active) | AC50 [11]: 37.5 µM (active) | AC50 [12]: 25.8 µM (active) | AC50 [13]: 35.7 µM (active) | AC50 [14]: 28.4 µM (active) | AC50 [15]: 20 µM (active) | outcome [16]: inactive

O=C(Oc1ccccc1)c1cccc(C(=O)Oc2ccccc2)c1
outcome [17]: inactive | outcome [1]: inactive | outcome [2]: inactive | outcome [3]: inactive | outcome [4]: inactive | outcome [5]: inactive | outcome [6]: inactive | outcome [7]: inactive | outcome [9]: inactive | outcome [10]: inactive | outcome [11]: inactive | outcome [12]: inactive | outcome [13]: inactive | outcome [14]: inactive | outcome [15]: inactive | outcome [16]: inactive

Reference: PubChem BioAssay (EPA / NIEHS)
